For 40 compounds, growth results are on record in PubChem BioAssay (NCI).

The panel holds about 83,000 compounds, 20% with a hit somewhere; the sample as a whole holds those more often.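 For each line, cells grew in 96-well plates with the test compound present at a single concentration for 48 hours.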 Values without a mark were called inactive. The source made the active and inactive calls.

This assay deals with NCI/ADR-RES ovarian. Put plainly: NCI-60 one-dose screen, 48 h (100 = growth as untreated, 0 = no growth, -100 = all killed). To be noted: 10 µM unless noted. As for the experimental part:
Growth inhibition of the NCI/ADR-RES human […] tumor cell line is measured as a screen for anti-cancer activity. Cells are grown in 96 well plates and exposed to the test compound for 48 hours. Compounds are tested at a single concentration, which is 10^-5 M for most compounds. The reported endpoint is percent growth (GI% or GIPRCNT), where numbers from 0 - 100% represent growth inhibition, and numbers from -100% - 0 represent cell death. For example, a value of 40 represents 60% growth inhibition. A value of 0 means no net growth occurred over the course of the experiment. A value of -40 indicates 40% of cells at the beginning of the experiment died by the end of the experiment. A value of -100 means all cells are dead at the end of the experiment.
NCI-60 Human Tumor Cell Lines Screen was performed using the standard one-dose NCI protocol, which is described in more detail at https://dtp.cancer.gov/discovery_development/nci-60/default.htm.
Compounds with GIPRCNT values below 10 were considered active. Activity score was based on GIPRCNT using the following formula: […]
Score is 0 for GIPRCNT values of 100 or above, 50 for GIPRCNT values of 0, and 100 for GIPRCNT values of -100.
Take `Nc1nc(N(Cc2ccccc2)c2ccccc2)c2cn[nH]c2n1`: the growth was 59.9%.

As for `Oc1c(CN2CCC(N3CCOCC3)CC2)cc(Cc2cc(CN3CCC(N4CCOCC4)CC3)c(O)c3ncccc23)c2cccnc12`, the growth is 40.7%. For `C/C(Cc1ccc(Cl)cc1)=C(\c1ccc(OCCN2CCCCCC2)cc1)c1ccc(OC(=O)c2ccccc2)cc1`, the growth is 47%. Then `O=CCCCOCc1ccccc1`, with 97.4%. Then `CS(=O)(=O)Nc1cc(-c2ccc3ncnc(Nc4ccc(F)c(Cl)c4)c3c2)ccc1Cl`, with 41.6%; and `O=C1/C(=C/c2ccccn2)SC(=S)N1N1CCOCC1`, with 104%; and `CC(=O)O[C@H]1CC[C@]2(C)[C@H]3CC=C4[C@@H]5CC(C)(C)CC[C@]5(C(=O)N5CCN(CCC#N)CC5)CC[C@@]4(C)[C@]3(C)CC[C@H]2C1(C)C`, with 48.8%. As to `Clc1ccc(-c2cc(-c3ccccc3)nc(N3CCN(CCCNc4ccnc5cc(Cl)ccc45)CC3)n2)cc1`, the growth was 36%.

As to `C=CN(C(=O)N1CCN(c2cc3c(cc2F)c(=O)c(C(=O)O)cn3C2CC2)CC1)c1nc(-c2ccccc2)cs1`, the growth is 103%. `COc1ccc(C/C(C)=C(\c2ccc(O)cc2)c2ccc(OCCN3CCCCC3)cc2)cc1`: the growth was 90.5%. For `CCOC(=O)CNC1=C(Cl)C(=O)N(Cc2ccc(Cl)cc2)C1=O` the value was 104%. For `Cc1cc(Cl)nc(N2CCN(CCNc3ccnc4cc(Cl)ccc34)CC2)n1` the value was 45.2%; for `c1cc(OCCN2CCCC2)ccc1CNc1ccc2nc(CCC3CCCCC3)[nH]c2c1`, 85%; for `Cc1ccc(-c2nc(SCC(=O)N3CCN(c4cc5c(cc4F)c(=O)c(C(=O)O)cn5C4CC4)CC3)nc(Cl)c2C#N)cc1`, 102%. In the case of `Cc1ccc2c(/C=C/C(=O)c3cc(CN4CCOCC4)c(O)c4nc(C)ccc34)cc(CN3CCOCC3)c(O)c2n1`, the growth was 8.34% (active). As to `O=C1CCCCN1c1ccc(C2=NCCCN2)cc1`, the growth is 103%.

Take `CN(C)Cc1ccc(NC(=O)c2cncc(C#Cc3cnc(N)c4ncccc34)c2)cc1C(F)(F)F`: the growth was 72.4%. Then `Cc1cc(O)c(=O)cc2c1C[C@H]1CC(C)(C)/C=C/C[C@]3(C)Oc4cc(=O)c(O)cc(C)c4C[C@H]3C[C@H](O)[C@@]1(C)O2`, with 0.831% (active); and `CN1CCN(c2ccc(NC3=CC(=O)c4ncncc4C3=O)cc2)CC1`, with -20.4% (active); and `c1cc(OCCN2CCCCC2)ccc1CNc1ccc2nc(CCC3CCCCC3)[nH]c2c1`, with 63.8%. For `CC(=O)Nc1sc2c(c1-c1nc3ccccc3s1)CNC2` the value was 23.2%. As for `COc1ccc(C2C3=C(COC3=O)N(CCO)c3cc4c(cc32)OCO4)cc1OC` (stereo not given), the growth is 94.7%. For the compound `CC(C)=CC(=O)N[C@H]1CC[C@]2(C)C3CC[C@]4(C)C(C(C)N(C)C)=CCC4C3CCC2[C@H]1O` (stereo not given in full), the growth was 71.6%. In the case of `CCCCO[C@@H]1C=C2[C@H]3CC(C)(C)C(=O)C[C@]3(C(=O)O[C@@H]3O[C@H](CO[C@@H]4O[C@H](CO)[C@@H](OC5OC(C)C(O)C(O)C5O)[C@H](O)[C@H]4O)[C@@H](O)[C@H](O)[C@H]3O)CC[C@@]2(C)[C@]2(C)CC[C@H]3C(C)(C)C(=O)CC[C@]3(C)[C@@H]12` (stereo not given in full), the growth was 83.8%.

In the case of `c1ccc(-c2nc3ccccc3[nH]2)c(OCCCCCOc2ccccc2-c2nc3ccccc3[nH]2)c1`, the growth is 63.9%. Turning to `COc1cc2c(c(OC)c1OC)CCC(c1cccc(C(=O)Nc3ccc(Br)cc3)c1)O2` (stereo not given), the growth was 63.9%.

In the case of `O=C(C[C@]1(O)C(=O)Nc2ccc(Br)cc21)c1ccco1`, the growth was 100%. Then `COCCn1cc(-c2nc(-c3cc4cccnc4n3C)cs2)c2ccccc21`, with 13.3%; and `COc1ccc(N=C2NN=C(c3c[nH]c4ccccc34)CS2)cc1OC`, with 17.7%; and `Nc1ccc(-c2ccncc2)cc1NC(=O)N1CCCC1`, with 81.8%.

Turning to `CCn1cc(Cc2cc(C(=O)Nc3cc4cc(OC)c(OC)cc4c(C)n3)ccc2Cl)cn1`, the growth is 22.5%. For `FC(F)(F)c1[nH]ncc1-c1nc2ccc3[nH]ncc3c2c2c1CCCC2` the value was 53.7%; for `CN1C(=O)/C(=C/c2ccc(C(=O)Nc3ncc(Cc4cc(Cl)ccc4Cl)s3)cc2)SC1=S`, 70.2%. Then `COc1ccc(-c2cc(-c3cc(OC)ccc3OC)nc(SCC(C)=O)c2C#N)cc1`, with 52.1%; and `COc1cc(-c2ccc(-c3ccc(C(=N)N)cc3)s2)cc(OC)c1OC`, with 95.4%; and `Fc1cccc(CNc2c3ccccc3nc3ccccc23)c1`, with 30.1%. In the case of `C#CCOc1cccc(Nc2ncnc3cc(NC(=O)CCl)ccc23)c1`, the growth is -21.9% (active). Then `COC(=O)c1nc(-c2ccccc2)oc1S(=O)(=O)N1CCCC(C)C1` (stereo not given), with 100%; and `O=C1/C(=C/c2c[nH]c(=O)[nH]c2=O)SC(=S)N1Cc1ccccc1`, with 106%.

With `Fc1ccc(/C=C/[C@@H]2C[C@@H](F)CCO2)cc1`, the growth was 103%.
